Assay [1] can be described thus: inhibitors of TNFa-induced NFkB p65 translocation, primary screen, imaging, HUVEC, MLSMR starter and 10KST1 sets (AID 438;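 active means inhibition above 20% together with a positive visual image hit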;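 further: compound added about 3h40 before a 20 min TNFalpha stimulation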;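 on inhibition: signal is the nuclear over cytoplasmic p65 intensity ratio per well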). The following applies: HUVEC TNFa-induced p65 nuclear translocation; cell count: measured here: nuclei count (cytotoxicity indicator), at 2.08 µM; inhibition: at 2 µM, stronger effect = higher value, 0% TNFa-plus-vehicle, 100% no-TNFa wells.
Assay [2] can be described thus: inhibitors of mutant huntingtin aggregation, primary screen, imaging, exon1htt(103Q)mCFP cells, high-content imaging (AID 483;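 active means visual image review flags a hit and inhibition of aggregation exceeds 20%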;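 further: compound exposure lasted 3 days before fixation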;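 on nuclei count: percent of the per-plate median nuclei count of sample wells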). The conditions noted are these: exon1htt(103Q)mCFP cell line, aggregate imaging, at 2 µM; inhibition of aggregation: stronger effect = higher value; nuclei count: measured here: cell count, toxicity.
Assay [3] is described as follows: inhibitors of E-selectin induction by TNFa, primary screen, imaging, HUVEC, immunofluorescence, MLSMR starter and 10KST1 sets (AID 487;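 active means visually confirmed hit in the image check and inhibition above 20%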;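 on inhibition: signal is fraction of cell area covered by stained E-selectin grains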;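 on nuclei count: 100% = median nuclei count of all wells on the same plate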). The conditions noted are these: HUVEC TNFalpha-induced E-selectin immunofluorescence imaging, at 2 µM; inhibition: stronger effect = higher value; nuclei count: measured here: cell number, toxicity.
The target of assay [4] is Voltage-gated potassium channel subunit beta-2 (Rattus norvegicus) (UniProt P62483). The assay can be described thus: KvBeta enzyme negative modulators, primary screen, biochemical, NADPH fluorescence (AID 622).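 Further: slope of raw intensity against log time taken from 70 to 1610 s.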 The conditions noted are these: recombinant KvBeta, 4-cyanobenzaldehyde reduction, at 10 µM, stronger effect = higher value.
The target is the same in assay [5]. The experiment in a line: KvBeta positive modulators, primary screen, biochemical, NADPH fluorescence (AID 623;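 active means NADPH fluorescence slope more negative than the mean of all samples by about 3 SD, 99.7% confidence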;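 further: fluorescence intensity change per second fitted from 20 to 320 s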). The following applies: Recombinant KvBeta, NADPH fluorescence decrease slope, 10 min; at 10 µM; stronger effect = lower value.
Assay [6] deals with Alpha-2C adrenergic receptor (Homo sapiens) (UniProt P18825). The experiment in a line: modulators of alpha2C/GIRK thallium flux, primary screen, cell-based, HEK293 alpha2C/GIRK1/2 (AID 624;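 active means fluorescence slope after compound addition differing from the mean of all screened samples at 99.7% confidence, in either direction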;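 further: slope of fluorescence ratio to pre-addition baseline per second over 15 to 24 s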). The following applies: thallium flux BTC fluorescence, at 10 µM, actives lie on both sides.
The nature of assay [7]: inhibitors of Sendai virus-induced IRF3 signaling, primary screen, TLR/RLR signaling modifier project, cell-based, Sendai virus stimulus, luciferase, 10K MLSCN set (AID 602276;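 active means inhibition at or above 50% at 10 µM; inactive means inhibition below 50%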;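 further: firefly luciferase from ISG56 promoter only with Renilla not read in this screen; 0% = Sendai virus plus DMSO and 100% = medium plus DMSO without virus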). The conditions noted are these: HEK293 RL24 IRF3 luciferase reporter, at 10 µM, stronger effect = higher value.
A short description of assay [8]: inhibitors of poly I:C-induced TLR3 signaling, primary screen, cell-based, poly I:C stimulus, luciferase, 10K MLSCN set (AID 602277;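 active means inhibition of the reporter signal at or above 50%; inactive means inhibition below 50%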). The conditions noted are these: HEK293-TLR3 RL24 IRF3 luciferase reporter, at 10 µM, stronger effect = higher value. (Reporter assays use an easily measured gene product as a stand-in for the process of interest.)

Consider 14 compounds from PubChem BioAssay.

Each structure is given as a SMILES string. Active and inactive are the calls of the source.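 How the source made its calls, unless noted: active means fluorescence slope higher than the sample average by over 3 SD (cut at about -0.22 in these data, passing the limit was not always enough); inactive means the rest.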 Where a SMILES comes first, the peptide text is derived from it. The star is where a group is joined. Boc = CC(C)(C)OC(=O)*

Voltage-gated potassium channel subunit beta-2 (Rattus norvegicus), sequence (P62483 whole entry, looked up): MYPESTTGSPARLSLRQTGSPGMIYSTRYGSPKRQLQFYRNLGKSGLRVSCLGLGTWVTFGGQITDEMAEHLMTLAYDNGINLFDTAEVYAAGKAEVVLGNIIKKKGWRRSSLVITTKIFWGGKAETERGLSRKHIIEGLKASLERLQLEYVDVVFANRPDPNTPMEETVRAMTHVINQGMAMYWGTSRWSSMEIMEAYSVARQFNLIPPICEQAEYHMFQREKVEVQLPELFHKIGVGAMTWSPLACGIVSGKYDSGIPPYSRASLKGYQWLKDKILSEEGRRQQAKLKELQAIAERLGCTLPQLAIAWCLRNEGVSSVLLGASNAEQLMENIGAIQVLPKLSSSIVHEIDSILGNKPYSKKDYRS
Alpha-2C adrenergic receptor (Homo sapiens), sequence (P18825 whole entry, looked up): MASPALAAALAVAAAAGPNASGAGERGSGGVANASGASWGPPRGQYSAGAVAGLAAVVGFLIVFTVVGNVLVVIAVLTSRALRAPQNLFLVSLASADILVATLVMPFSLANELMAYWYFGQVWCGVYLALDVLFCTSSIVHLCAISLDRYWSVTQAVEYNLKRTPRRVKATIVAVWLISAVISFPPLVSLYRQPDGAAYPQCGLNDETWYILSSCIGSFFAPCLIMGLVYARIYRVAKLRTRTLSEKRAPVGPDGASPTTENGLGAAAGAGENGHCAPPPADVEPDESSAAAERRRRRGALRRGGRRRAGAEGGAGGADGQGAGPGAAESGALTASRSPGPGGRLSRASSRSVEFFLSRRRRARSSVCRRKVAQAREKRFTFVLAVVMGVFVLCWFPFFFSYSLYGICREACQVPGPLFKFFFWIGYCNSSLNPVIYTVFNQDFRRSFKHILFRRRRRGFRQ

Turning to `COc1cc(NC(=O)C2CCCN2S(=O)(=O)c2cccc3cccnc23)cc(OC)c1OC` (centres undefined), the cell count in assay [1] is 667. The inhibition was 0.6% (inactive) in assay [1], -75.5% (inactive) in assay [3], 14.4% (inactive) in assay [7] and 32% (inactive) in assay [8]. In addition, the inhibition of aggregation in assay [2] was 15.1% (inactive). Also, the nuclei count in assay [2] worked out at 77.6%; in assay [3] it was 110%. Besides, the fluorescence slope in assay [4] was -0.598 (inactive). Further, the NADPH fluorescence slope in assay [5] was -3.4e-05 (inactive). The slope in assay [6] was 0.00756 (inactive).
Consider `Cc1oc(-c2ccccc2F)nc1CS(=O)(=O)CC(=O)NCc1ccco1`, for which the cell count in assay [1] came to 753. The inhibition in assay [1] is -1.1% (inactive); in assay [3], -29.4% (inactive); in assay [7] it was 0.0639% (inactive); in assay [8], 22.5% (inactive). In assay [2], the inhibition of aggregation is 4.5% (inactive). Further, the nuclei count was found to be 102% in assay [2] and 107% in assay [3]. Besides, the fluorescence slope in assay [4] is -0.539 (inactive). The NADPH fluorescence slope in assay [5] was -1.9e-05 (inactive). The slope in assay [6] was 0.00692 (inactive).
Regarding `CCOC(=O)C1(CC)NC(c2cccc(F)c2)C2C(=O)N(CC)C(=O)C21` (centres undefined), in assay [1], the cell count is 567. Also, the inhibition in assay [1] is -7.7% (inactive); in assay [3], -6.6% (inactive); in assay [7], 12.4% (inactive); in assay [8], 16.3% (inactive). Besides, the inhibition of aggregation in assay [2] was 21.4% (inactive). Besides, the values for the nuclei count in assay [2] and in assay [3] were 93.8% and 70.2%, respectively. In addition, the fluorescence slope in assay [4] is -0.476 (inactive). In addition, the NADPH fluorescence slope in assay [5] is -0.00018 (inactive). The slope in assay [6] was 0.00451 (inactive).
`Cc1nc2ccc(NC(=O)NCc3ccco3)cc2s1`: in assay [1], the cell count was determined as 359. Further, the inhibition is -2.2% (inactive) in assay [1], -15.3% (inactive) in assay [3], -22.3% (inactive) in assay [7] and -83.4% (inactive) in assay [8]. In addition, the inhibition of aggregation in assay [2] is 21.2% (inactive). The nuclei count in assay [2] came out at 100%; in assay [3] it was 82.3%. In addition, the fluorescence slope in assay [4] was -0.338 (inactive). For the same compound, the NADPH fluorescence slope in assay [5] was 5e-06 (inactive). Besides, the slope in assay [6] was 0.00475 (inactive).
`CSCCC(NC(=O)OC(C)(C)C)C(=O)NC(CC(C)C)C(N)=O` (stereo not drawn) (Boc-Met-Leu-NH2; configuration not given here): the cell count in assay [1] amounted to 396. The inhibition in assay [1] was -2.1% (inactive); in assay [3], 7.9% (inactive); in assay [7] it was 5.67% (inactive); in assay [8], 22% (inactive). In addition, the inhibition of aggregation in assay [2] is -0.6% (inactive). Besides, the nuclei count in assay [2] is 114%; in assay [3], 101%. Besides, the fluorescence slope in assay [4] was -0.577 (inactive). The NADPH fluorescence slope in assay [5] was 3.1e-05 (inactive). Further, the slope in assay [6] was 0.00653 (inactive).
In the case of `COc1cc2c(cc1OC)-c1cc(Nc3ccc4c(c3)OCCO4)nc(=O)n1CC2`, in assay [1], the cell count came to 649. The inhibition in assay [1] was -6.9% (inactive); in assay [3], 5.7% (inactive); in assay [7], 41.3% (inactive); in assay [8], 44.1% (inactive). Moreover, the inhibition of aggregation in assay [2] was 0.9% (inactive). Further, the nuclei count in assay [2] amounted to 104%; in assay [3] it was 128%. Besides, in assay [4], the fluorescence slope was -0.41 (inactive). In assay [5], the NADPH fluorescence slope is -5.2e-06 (inactive). Further, in assay [6], the slope is 0.00445 (inactive).
Regarding `CCOC(=O)N1CCN(C(c2ccc(Cl)cc2)c2sc3nc(C)nn3c2O)CC1` (centres undefined), the cell count in assay [1] was determined as 709. The inhibition in assay [1] is -8% (inactive); in assay [3], -25% (inactive); in assay [7] it was 9.66% (inactive); in assay [8], 19.5% (inactive). Moreover, the inhibition of aggregation in assay [2] is 0.3% (inactive). Besides, the nuclei count in assay [2] came to 104%; in assay [3] it was 106%. In addition, in assay [4], the fluorescence slope was -0.412 (inactive). Besides, in assay [5], the NADPH fluorescence slope is -3.7e-05 (inactive). In addition, the slope in assay [6] was 0.00503 (inactive).
In the case of `Cc1oc2c(CN3CCOCC3)c(O)ccc2c(=O)c1-c1ccc(Br)cc1`, the cell count in assay [1] amounted to 543. In addition, the inhibition was 1.4% (inactive) in assay [1], -0.5% (inactive) in assay [3], -3.85% (inactive) in assay [7] and 26.2% (inactive) in assay [8]. Besides, the inhibition of aggregation in assay [2] was 6.2% (inactive). Besides, the nuclei count in assay [2] stood at 105%; in assay [3], 113%. Besides, in assay [4], the fluorescence slope was -0.0886 (active). Also, the NADPH fluorescence slope in assay [5] was 3.7e-06 (inactive). The slope in assay [6] was 0.00357 (inactive).
For the compound `O=C(NCCCNC(=O)c1ccccn1)c1ccccn1`, in assay [1], the cell count came out at 711. Also, the inhibition is -11.9% (inactive) in assay [1], -77.9% (inactive) in assay [3], 15.1% (inactive) in assay [7] and 20% (inactive) in assay [8]. For the same compound, the inhibition of aggregation in assay [2] was -10.1% (inactive). Besides, the nuclei count worked out at 97.9% in assay [2] and 105% in assay [3]. In addition, the fluorescence slope in assay [4] is -0.491 (inactive). For the same compound, the NADPH fluorescence slope in assay [5] was -7e-05 (inactive). In addition, the slope in assay [6] is 0.00516 (inactive).
For the compound `CCCCOC(=O)c1[nH]c2c(c1C)C(=O)CC(c1cc(OC)c(OC)c(OC)c1)C2` (centres undefined), the cell count in assay [1] stood at 546. The inhibition in assay [1] is -1.7% (inactive); in assay [3], -7.4% (inactive); in assay [7], 7.86% (inactive); in assay [8], -20.9% (inactive). For the same compound, in assay [2], the inhibition of aggregation is 18.4% (inactive). Further, the nuclei count in assay [2] came to 79.6%; in assay [3] it was 104%. Moreover, in assay [4], the fluorescence slope is -0.57 (inactive). Moreover, the NADPH fluorescence slope in assay [5] was -2.8e-05 (inactive). The slope in assay [6] is 0.00591 (inactive).
As for `CCOC(=O)c1sc(NC(=O)C2CC=CCC2C(=O)O)nc1C` (centres undefined), in assay [1], the cell count was found to be 406. In addition, the inhibition in assay [1] was 2.5% (inactive); in assay [3] it was 19.8% (inactive); in assay [7], 21.8% (inactive); in assay [8], 32.8% (inactive). For the same compound, the inhibition of aggregation in assay [2] was -2.8% (inactive). The results for the nuclei count in assay [2] and in assay [3] were 97.8% and 105%, respectively. For the same compound, in assay [4], the fluorescence slope is -0.527 (inactive). The NADPH fluorescence slope in assay [5] was 5.4e-05 (inactive). Further, the slope in assay [6] is 0.00721 (inactive).
As for `Cc1ccc(C)c(S(=O)(=O)n2cnc3ccccc32)c1`, the cell count in assay [1] was found to be 262. The inhibition in assay [1] is -5.9% (inactive); in assay [3], -42.5% (inactive); in assay [7], 14.5% (inactive); in assay [8], 27.4% (inactive). Also, in assay [2], the inhibition of aggregation is 17.8% (inactive). The nuclei count in assay [2] came out at 79.3%; in assay [3], 108%. Further, the fluorescence slope in assay [4] is -0.463 (inactive). For the same compound, the NADPH fluorescence slope in assay [5] was 2.3e-05 (inactive). For the same compound, in assay [6], the slope is 0.00359 (inactive).
On to `COc1ccccc1N1CCN(C(=O)c2ccc(S(=O)(=O)N3CCCCCC3)cc2)CC1`, for which, in assay [1], the cell count is 604. Also, the inhibition is -13% (inactive) in assay [1], -59.2% (inactive) in assay [3], -1.31% (inactive) in assay [7] and -1.9% (inactive) in assay [8]. For the same compound, the inhibition of aggregation in assay [2] is -9.1% (inactive). In addition, the nuclei count in assay [2] came to 89.6%; in assay [3], 89.3%. For the same compound, the fluorescence slope in assay [4] was -0.606 (inactive). The NADPH fluorescence slope in assay [5] is -2.1e-05 (inactive). In addition, in assay [6], the slope was 0.0031 (inactive).
Regarding `COc1ccc(Cn2nnnc2CN2CCOCC2)cc1`, the cell count in assay [1] is 476. The inhibition is 2.5% (inactive) in assay [1], 1% (inactive) in assay [3], 16.9% (inactive) in assay [7] and 15.2% (inactive) in assay [8]. For the same compound, in assay [2], the inhibition of aggregation was -2.3% (inactive). Moreover, the nuclei count was 108% in assay [2] and 97.7% in assay [3]. Besides, the fluorescence slope in assay [4] was -0.441 (inactive). Moreover, the NADPH fluorescence slope in assay [5] is 1.6e-05 (inactive). In addition, the slope in assay [6] is 0.00479 (inactive).

The term inhibition denotes the drop in the measured response relative to a control, in per cent.
